# Data taken from paper PMC8384837, “Expanding the binding specificity for RNA recognition by a PUF domain”.
# Assays:
# Assay in all cases: yeast three-hybrid, YBZ-1, SC-Leu-His + 0.5 mM 3-AT, 4 days
# Details in all cases: tags: N-Gal4 AD-HA kept; label: inside an RPR1-promoter hybrid RNA with tandem MS2 sites; ssRNA
# [1] = molecular target: PUM1 PUF domain R5-RHS (Homo sapiens, UniProt Q14671 828-1176, C1007R;R1008H;Q1011S)
# How it was run: (§1)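 Matching RNA elements and Pumilio-1 PUF domain libraries, randomized at the three base-contacting residues of every repeat, were co-expressed from a centromeric plasmid in strain YBZ-1 (LexA–MS2 coat fusion, HIS3 reporter). The repeat regions were PCR-amplified and Illumina-sequenced from cells grown four days on SC-Leu (input) or SC-Leu-His + 0.5 mM 3-AT (selection). The interaction score is the log change in variant frequency from input to selection. It is computed in log2, with a pseudocount of 1 for absent variants.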
# [2] = molecular target: PUM1 PUF domain R5-KFS (Homo sapiens, UniProt Q14671 828-1176, C1007K;R1008F;Q1011S)
# How it was run: as §1
# [3] = molecular target: PUM1 PUF domain R4-CNV (Homo sapiens, UniProt Q14671 828-1176, N971C;H972N;Q975V)
# How it was run: as §1
# [4] = molecular target: PUM1 PUF domain R3-GPD (Homo sapiens, UniProt Q14671 828-1176, C935G;R936P;Q939D)
# How it was run: as §1
# [5] = molecular target: T1, PUM1 PUF domain R6-MHR (Homo sapiens, UniProt Q14671 828-1176, N1043M;Y1044H;Q1047R)
# T1 sequence: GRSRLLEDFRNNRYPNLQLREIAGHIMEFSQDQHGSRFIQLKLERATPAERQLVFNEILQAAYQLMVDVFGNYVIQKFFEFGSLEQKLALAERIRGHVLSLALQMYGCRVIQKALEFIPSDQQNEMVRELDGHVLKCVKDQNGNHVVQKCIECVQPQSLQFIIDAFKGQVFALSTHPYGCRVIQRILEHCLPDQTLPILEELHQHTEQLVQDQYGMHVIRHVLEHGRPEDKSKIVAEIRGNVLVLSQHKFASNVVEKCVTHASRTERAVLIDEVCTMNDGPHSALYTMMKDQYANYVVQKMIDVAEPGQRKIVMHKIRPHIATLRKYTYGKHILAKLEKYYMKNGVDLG
# How it was run: as §1
# [6] = molecular target: PUM1 PUF domain R5-RFQ (Homo sapiens, UniProt Q14671 828-1176, C1007R;R1008F)
# How it was run: as §1
# [7] = molecular target: PUM1 PUF domain R3-VRA (Homo sapiens, UniProt Q14671 828-1176, C935V;Q939A)
# How it was run: as §1
# [8] = molecular target: PUM1 PUF domain R5-DHC (Homo sapiens, UniProt Q14671 828-1176, C1007D;R1008H;Q1011C)
# How it was run: as §1
# [9] = molecular target: PUM1 PUF domain R4-NRN (Homo sapiens, UniProt Q14671 828-1176, H972R;Q975N)
# How it was run: as §1
# [10] = molecular target: PUM1 PUF domain R3-SCR (Homo sapiens, UniProt Q14671 828-1176, C935S;R936C;Q939R)
# How it was run: as §1
sequence,measurement,setting,value
GGCUAGAACUAGUGGAUCCCCCGGCGCCCGGCGGCUCGAGCCCGGGUAAGUGUCAAUAGUCUGCAUGCCGCCGGGCGCCAUGCCUGCAGGUCGACUCUAGAAAACAUG,binding signal,[1],5.1 log2 enrichment (interaction score)
same,binding signal,[2],5.16 log2 enrichment (interaction score)
GGCUAGAACUAGUGGAUCCCCCGGCGCCCGGCGGCUCGAGCCCGGGUAAGUGUACAUAGUCUGCAUGCCGCCGGGCGCCAUGCCUGCAGGUCGACUCUAGAAAACAUG,binding signal,[3],2.79 log2 enrichment (interaction score)
GGCUAGAACUAGUGGAUCCCCCGGCGCCCGGCGGCUCGAGCCCGGGUAAGUGUAAAUAGUCUGCAUGCCGCCGGGCGCCAUGCCUGCAGGUCGACUCUAGAAAACAUG,binding signal,[4],1.39 log2 enrichment (interaction score)
same,binding signal,[5],5.76 log2 enrichment (interaction score)
same,binding signal,[6],2.95 log2 enrichment (interaction score)
same,binding signal,[1],4.26 log2 enrichment (interaction score)
same,binding signal,[7],3.97 log2 enrichment (interaction score)
same,binding signal,[8],2.98 log2 enrichment (interaction score)
same,binding signal,[9],2.83 log2 enrichment (interaction score)
same,binding signal,[3],0.77 log2 enrichment (interaction score)
same,binding signal,[2],4.28 log2 enrichment (interaction score)
GGCUAGAACUAGUGGAUCCCCCGGCGCCCGGCGGCUCGAGCCCGGGUAAGUGUAUAUAGUCUGCAUGCCGCCGGGCGCCAUGCCUGCAGGUCGACUCUAGAAAACAUG,binding signal,[3],3.21 log2 enrichment (interaction score)
GGCUAGAACUAGUGGAUCCCCCGGCGCCCGGCGGCUCGAGCCCGGGUAAGUGUAAGUAGUCUGCAUGCCGCCGGGCGCCAUGCCUGCAGGUCGACUCUAGAAAACAUG,binding signal,[7],1.39 log2 enrichment (interaction score)
same,binding signal,[10],3.4 log2 enrichment (interaction score)
GGCUAGAACUAGUGGAUCCCCCGGCGCCCGGCGGCUCGAGCCCGGGUAAGUGUUAAUAGUCUGCAUGCCGCCGGGCGCCAUGCCUGCAGGUCGACUCUAGAAAACAUG,binding signal,[1],5.74 log2 enrichment (interaction score)
same,binding signal,[2],5.06 log2 enrichment (interaction score)
GGCUAGAACUAGUGGAUCCCCCGGCGCCCGGCGGCUCGAGCCCGGGUAAGUGUGAAUAGUCUGCAUGCCGCCGGGCGCCAUGCCUGCAGGUCGACUCUAGAAAACAUG,binding signal,[6],3.05 log2 enrichment (interaction score)
same,binding signal,[1],3.89 log2 enrichment (interaction score)
GGCUAGAACUAGUGGAUCCCCCGGCGCCCGGCGGCUCGAGCCCGGGUAAGUGUAAUUAGUCUGCAUGCCGCCGGGCGCCAUGCCUGCAGGUCGACUCUAGAAAACAUG,binding signal,[4],3.07 log2 enrichment (interaction score)
same,binding signal,[10],3.35 log2 enrichment (interaction score)
